Assay [1] concerns the target Glucocorticoid receptor (Homo sapiens) (UniProt P04150). Nature of the assay: GR-GFP Redistribution (AID 450;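 active = compounds whose dose series gives a full or clear partial fitted curve of increased nuclear translocation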; also: potency is read from the fitted curve at half-maximal effect). To be noted: U2OS GR-GFP nuclear translocation, laser cytometry, 2 h.
Assay [2] shares this target. The assay is described as follows: GR-EFC Redistribution (AID 451; calls by dose curve; also: potency is read from the fitted curve at half-maximal effect). To be noted: CHO-K1 GR-EFC translocation, beta-gal luminescence, 2 h. The essentials: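 Translocation of GR-ED fusion to nuclear EA restores b-gal, read by luminescence after 1 h room-temperature detection. Engineered CHO-K1 biosensor cells, 1,000/well, exposed 2 h at 37 C to titrations up to 46 uM final.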

Assay [3] has as its target Mitogen-activated protein kinase 10 (Mus musculus) (UniProt Q61831). The assay is described as follows: JNK3 AlphaScreen Assay (AID 530; active = well fitted curve in either direction with a large enough effect, not every such curve was filed as active;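 also: kinase came from lysate of stimulated human HepG2 cells; signal reports phosphorylation of biotinylated GST-cJun 1-79 at Ser73 with 10 µM ATP; % is scaled to controls: 0 for no effect and ±100 for the full control effect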). To be noted: JNK3 lysate, c-Jun phosphorylation; series mostly up to 57.1 µM. Summed up:
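Room-temperature AlphaScreen kinase assay; pre-activated HepG2 lysate as JNK3 source, biotin-GST-cJun(1-79) substrate, 10 uM ATP, compound 15 min preincubation.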

Assay [4] has as its target 3',5'-cyclic-AMP phosphodiesterase 4B (Homo sapiens) (UniProt Q07343). Nature of the assay: qHTS Assay for Inhibitors of PDE-IV (AID 607; active = well fitted activation curve with a large enough effect in the main read-out, with a control signal flat, not every such curve was filed as active; also: % of control where 0% means no effect). To be noted: HEK293 ACTOne CNG channel cells, membrane potential fluorescence; series mostly up to 22.9 µM. The essentials:
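Cell-based read-out of cAMP via a modified cyclic nucleotide-gated channel and membrane potential dye (535/590 nm) in HEK293 cells expressing PDE4 endogenously. Compounds tested up to 22.9 uM final; 100 uM RO 20-1724 reference.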

Assay [5] in a line: Cell Viability - HUV-EC-C (AID 542). Also: nearly all actives have a fitted effect of over 35% in size. Also: potency is read from the fitted curve at half-maximal effect. As to activity change, negative = cytotoxicity: % is scaled to controls: 0 for no effect and ±100 for the full control effect. To be noted: HUV-EC-C endothelial cell viability, qHTS; series mostly up to 92.2 µM. The essentials: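 HUV-EC-C normal human vascular endothelial cells, 1000 cells/well, pre-incubated 5 hr at 37 °C, then exposed to compounds for 40 hr at 37 °C in complete medium. Viability measured as intracellular ATP by CellTiter-Glo luminescence; AC50 from Hill fits.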

Assay [6] is described as follows: Cell Viability - SH-SY5Y (AID 544). Also: nearly all actives have a fitted effect of over 55% in size. Also: potency is read from the fitted curve at half-maximal effect. The settings on record: SH-SY5Y neuroblastoma cell viability; series mostly up to 92.2 µM. Summed up: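 Human neuroblastoma SH-SY5Y cells (1500/well) in complete medium were exposed to compounds for 40 hr at 37 °C; intracellular ATP was then quantified by CellTiter-Glo luminescence after 20 min at room temperature. AC50 came from Hill-equation concentration-response fits.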

A short description of assay [7]: Cell Viability - Renal Proximal Tubule (AID 545). Also: nearly all actives have a fitted effect of over 40% in size. Also: potency is read from the fitted curve at half-maximal effect. The settings on record: renal proximal tubule cells viability, primary cells of rat origin; series mostly up to 91.7 µM. Summed up:
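Rat kidney proximal tubule cells, freshly isolated; 1000 cells/well, 5 hr settle, compound 40 hr 37 °C. CellTiter-Glo 20 min RT, luminescence read. AC50 by standard Hill fit.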

The nature of assay [8]: Cellular Toxicity (caspase-3) HepG2 (AID 654). Also: potency is read from the fitted curve at half-maximal effect.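 As to caspase-3 activation: cells exposed to compound for 16 hours before reading; 0% = DMSO alone and 100% = caspase signal from 100 µM tamoxifen.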 The settings on record: HepG2 caspase-3 activation, luminescence; series mostly up to 92.2 µM. The essentials:
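HepG2 cells (1500/well) in complete medium were treated with compounds for 16 hr at 37 °C. Caspase-3/7 activity was then read as luminescence from peptide-aminoluciferin cleavage. AC50 came from Hill fits, normalized to DMSO and 100 uM tamoxifen.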

A short description of assay [9]: Cellular Toxicity (caspase-3) Jurkat (AID 655).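 Also: cells exposed to compound for 16 h at 37 °C before reading.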 Also: potency is read from the fitted curve at half-maximal effect. To be noted: Jurkat caspase-3 activation, luminescence; series mostly up to 92.2 µM. The essentials:
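Luminescent caspase-3/7 readout (aminoluciferin substrate cleavage) in human T-cell leukemia Jurkat cells after 16 hr compound exposure. Concentration-response normalized to DMSO and 100 uM tamoxifen; AC50 by standard Hill equation.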

Assay [10] in a line: Cellular Toxicity (caspase-3) HUV-EC-C (AID 656). To be noted: HUV-EC-C cells, caspase-3 activation (apoptosis), vehicle = 0, 100 µM tamoxifen = 100%; series mostly up to 92.2 µM. The essentials:
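Luminescent caspase-3/7 activation (aminoluciferin substrate cleavage) in HUV-EC-C cells after 16 hr compound exposure, 37°C. Signal normalized to DMSO basal and 100 uM tamoxifen as 100%; AC50 from concentration-response fitted with the Hill equation.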

The nature of assay [11]: Cellular Toxicity (caspase-3) BJ (AID 658).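 Also: 0% = DMSO basal and 100% = 10 µM staurosporine.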 To be noted: BJ fibroblasts, luminescence, normalized: DMSO 0%, staurosporine 100%; series mostly up to 91.7 µM. Summed up:
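Readout: Caspase-Glo 3/7 luminescence increase in BJ cells after 16 hr treatment at 37 °C. Staurosporine and tamoxifen served as positive controls; AC50 values came from Hill modelling of data normalized to DMSO and 10 uM staurosporine.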

A short description of assay [12]: Cellular Toxicity (caspase-3) MRC-5 (AID 659). Also: potency is read from the fitted curve at half-maximal effect.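 As to caspase-3 activation: 0% = DMSO basal and 100% = 10 µM staurosporine.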 To be noted: MRC-5 cells, luminescence; Potency: caspase-3 activation; series mostly up to 91.7 µM. Summed up:
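Concentration-dependent caspase 3/7 activation is measured in human normal lung fibroblasts (MRC-5) following 16-hour treatment. AC50 values come from standard Hill-equation modeling of luminescence normalized to DMSO and 10 uM staurosporine.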

The nature of assay [13]: Cellular Toxicity (caspase-3) Mesangial (AID 660).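 Also: cells exposed to compound for 16 h before the caspase read.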 The settings on record: mesangial cells, normalized: DMSO 0%, 100 µM tamoxifen 100%; series mostly up to 91.7 µM. The essentials: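 Human renal glomerular mesangial cells (1000/well) were treated with compounds for 16 h at 37 °C in complete medium, then caspase 3/7 activity was read by Caspase-Glo luminescence. Data were normalized to DMSO and 100 uM tamoxifen; AC50 from Hill fits.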

Assay [14] is described as follows: Cellular Toxicity (caspase-3) SK-N-SH (AID 661).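 Also: 0% = DMSO basal and 100% = 10 µM staurosporine.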 The settings on record: SK-N-SH caspase-3 activation, qHTS, DMSO as zero, staurosporine as full; series mostly up to 91.7 µM. The essentials: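 SK-N-SH human neuroblastoma cells (1500/well) were treated with compounds for 16 hr at 37 °C in complete medium; caspase 3/7 activity was read by Caspase-Glo luminescence. AC50 came from Hill fits of data normalized to DMSO and 10 uM staurosporine.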

Assay [15] is described as follows: Cellular Toxicity (caspase-3) H-4-II-E (AID 663).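 Also: cells exposed to compound for 16 hr before readout.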 To be noted: H-4-II-E rat hepatoma, scaled: DMSO 0%, 100 µM tamoxifen 100%; series mostly up to 92.2 µM. The essentials:
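Apoptosis induction is scored as increased luminescence from caspase 3/7 substrate cleavage in rat hepatoma H-4-II-E cells exposed to compound for 16 hr. Activity is scaled between DMSO and 100 uM tamoxifen.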

A short description of assay [16]: Cellular Toxicity (caspase-3) Hek293 (AID 664).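 Also: cells exposed to compound for 16 h at 37 °C before readout.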 To be noted: HEK293 caspase-3 activation, DMSO = 0%, 100 µM tamoxifen = 100%; series mostly up to 92.2 µM. The essentials: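 HEK293 cells were exposed to compounds in complete medium for 16 hr at 37 °C, then caspase-3/7 activity was read by Caspase-Glo 3/7 luminescence after 20 min at room temperature. Data normalized to DMSO and 100 uM tamoxifen; AC50 from Hill fits.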

Assay [17] is described as follows: Cell Viability - N2a (AID 540).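 Also: plate controls were DMSO alone for no effect and tamoxifen control for full effect; nearly all actives have a fitted effect of over 45% in size.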 The settings on record: N2a mouse neuroblastoma cell viability; activity change, negative = cytotoxicity: at 92.2 µM (top of the series). Summed up:
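Mouse neuroblastoma N2a cells (1500/well) were preincubated 5 hr at 37 °C, then exposed to compounds for 40 hr at 37 °C in complete medium. Viability was read as intracellular ATP by CellTiter-Glo luminescence; AC50 from Hill fits.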

The nature of assay [18]: Cell Viability - NIH 3T3 (AID 541).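 Also: plate controls were DMSO alone for no effect and tamoxifen positive control for full effect; nearly all actives have a fitted effect of over 25% in size.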 To be noted: NIH 3T3 cell viability, qHTS; activity change, negative = cytotoxicity: at 92.2 µM (top of the series). Summed up: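 NIH 3T3 mouse embryo fibroblasts (1000 cells/well) were plated in complete medium and treated with compound for 40 hr at 37 °C. Viability was read as intracellular ATP by CellTiter-Glo luminescence; AC50 values came from Hill-equation fits of concentration-response data.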

The nature of assay [19]: Cell Viability - Mesenchymal (AID 546).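 Also: cells exposed to compound for 40 hours before reading.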 To be noted: mesenchymal cells viability, qHTS; series mostly up to 91.7 µM. The essentials: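 AC50 values reflect the drop in intracellular ATP in a human kidney mesenchymal line derived from normal glomeruli. Treatment lasts 40 hr at 37 °C in complete medium, and the signal comes from CellTiter-Glo luminescence.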

Several values for one entry are separate records, joined by “and”; a condition that tells them apart may be missing. Identical values can stand only once. A number with no mark means an inactive call. Results filed as inconclusive are left out. Activity calls are given as the source filed them. Unless noted, calls follow the shape of the dose curve; as a rule, active = well fitted curve in the direction sought with a large enough effect; inconclusive = small, poorly fitted or top-dose-only effect, or another doubt; inactive = no such curve, though single readings can be large; an effect the other way counts as inactive or inconclusive.

From PubChem BioAssay (NCATS) come the findings set out here.

Sequence of 3',5'-cyclic-AMP phosphodiesterase 4B (Homo sapiens) (Q07343 whole entry, looked up): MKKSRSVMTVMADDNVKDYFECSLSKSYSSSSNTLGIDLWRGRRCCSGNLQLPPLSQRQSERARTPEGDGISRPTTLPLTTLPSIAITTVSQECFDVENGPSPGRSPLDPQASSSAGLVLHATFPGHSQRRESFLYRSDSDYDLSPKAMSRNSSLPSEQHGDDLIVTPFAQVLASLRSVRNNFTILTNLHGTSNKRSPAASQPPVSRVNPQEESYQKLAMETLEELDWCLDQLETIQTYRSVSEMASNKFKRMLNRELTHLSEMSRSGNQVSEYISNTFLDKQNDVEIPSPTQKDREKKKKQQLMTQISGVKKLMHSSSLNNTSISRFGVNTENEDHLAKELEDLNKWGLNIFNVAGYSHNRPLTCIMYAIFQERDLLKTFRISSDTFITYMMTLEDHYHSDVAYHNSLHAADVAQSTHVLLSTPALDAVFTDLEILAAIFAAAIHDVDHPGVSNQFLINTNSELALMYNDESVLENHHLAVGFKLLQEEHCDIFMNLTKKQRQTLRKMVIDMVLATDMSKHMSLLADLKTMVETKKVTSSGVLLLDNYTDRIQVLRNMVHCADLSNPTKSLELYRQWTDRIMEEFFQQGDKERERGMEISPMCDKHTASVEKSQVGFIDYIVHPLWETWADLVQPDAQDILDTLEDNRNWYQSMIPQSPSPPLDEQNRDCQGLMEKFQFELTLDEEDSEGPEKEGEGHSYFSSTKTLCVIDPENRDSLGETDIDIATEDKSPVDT
Sequence of Glucocorticoid receptor (Homo sapiens) (P04150 whole entry, looked up, the tested form may be a part): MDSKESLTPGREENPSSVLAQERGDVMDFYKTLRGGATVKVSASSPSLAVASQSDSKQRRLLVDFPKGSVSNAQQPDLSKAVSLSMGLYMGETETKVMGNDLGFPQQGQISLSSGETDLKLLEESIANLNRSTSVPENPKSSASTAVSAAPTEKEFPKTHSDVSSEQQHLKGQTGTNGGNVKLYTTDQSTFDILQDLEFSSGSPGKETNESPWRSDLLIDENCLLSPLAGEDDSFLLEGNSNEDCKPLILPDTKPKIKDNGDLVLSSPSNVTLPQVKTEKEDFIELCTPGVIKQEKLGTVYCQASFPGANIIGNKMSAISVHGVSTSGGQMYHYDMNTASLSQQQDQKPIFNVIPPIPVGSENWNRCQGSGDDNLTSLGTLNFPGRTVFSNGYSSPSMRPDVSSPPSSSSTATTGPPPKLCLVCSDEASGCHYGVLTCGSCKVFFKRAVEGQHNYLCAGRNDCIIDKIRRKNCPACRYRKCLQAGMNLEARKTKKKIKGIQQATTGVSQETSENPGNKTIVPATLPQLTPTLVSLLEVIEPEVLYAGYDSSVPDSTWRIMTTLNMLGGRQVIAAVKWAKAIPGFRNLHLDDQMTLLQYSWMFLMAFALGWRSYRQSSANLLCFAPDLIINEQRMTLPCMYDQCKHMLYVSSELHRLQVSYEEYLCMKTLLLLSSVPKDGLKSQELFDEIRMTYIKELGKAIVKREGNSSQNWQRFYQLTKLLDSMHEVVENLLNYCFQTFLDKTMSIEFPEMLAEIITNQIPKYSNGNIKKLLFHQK

Regarding `NC(N)=NCCC[C@H](N)C(=O)O`, the Potency in assay [1] and in assay [2] was above 46 µM throughout. For the same molecule, in [3], the Potency entry was “inactive”. In addition, in [4], the outcome was inactive.
As to `O=C1c2c(O)cccc2Cc2cccc(O)c21`, the Potency result in [3], in assay [5], in [6], in assay [7], in [8] and in assay [9] was “inactive” each time. Moreover, the Potency result in assay [12] is “inactive”. Also, the outcome in assay [10], in assay [11], in assay [13], in assay [14], in assay [15] and in assay [16] was inactive.
As for `Oc1cccc(O)c1`, the Potency result in assay [3], in assay [18], in assay [5], in assay [7], in assay [8] and in assay [9] was “inactive” throughout. Besides, the Potency result in [12] was “inactive”. Besides, the activity change, negative = cytotoxicity in assay [17] is -7.46%. In addition, the outcome in [19], in [10], in assay [11], in [13], in assay [14] and in [15] was inactive. Further, in [16], the outcome was inactive.
As to `CC1=C(CC(=O)O)c2cc(F)ccc2/C1=C\c1ccc(S(C)(=O)=O)cc1`, the Potency entry in assay [3] was “inactive”. The molecule was classed as inactive in assay [4].
`CCCCOc1cc(C(=O)OCCN(CC)CC)ccc1N`: the Potency in assay [1] and in [2] was above 20.6 µM each time. For the same molecule, the Potency result in assay [3] is “inactive”. The molecule was called inactive in assay [4].
Regarding `Cc1cc2c(cc1S(N)(=O)=O)S(=O)(=O)CCC2`, the Potency in [1] and in assay [2] was above 20.6 µM each time. In addition, the Potency entry in assay [3] is “inactive”. In addition, the result in assay [4] was inactive.
Consider `CCN(CC)CCNC(=O)c1cc(Cl)c(N)cc1OC`, for which the Potency result in assay [3] was “inactive”. For the same molecule, in assay [4], the outcome was inactive.
Regarding `COc1ccc(Cl)cc1C(=O)NCCc1ccc(S(=O)(=O)NC(=O)NC2CCCCC2)cc1`, in assay [3], the Potency result is “inactive”. The result in assay [4] was inactive.
As for `Cc1c(O)cccc1C(=O)N[C@@H](CSc1ccccc1)[C@H](O)CN1C[C@H]2CCCC[C@H]2C[C@H]1C(=O)NC(C)(C)C`, the Potency result in assay [3] is “inactive”. The activity change, negative = cytotoxicity in assay [17] was -108% (active). The Potency in assay [5] is 31.6 µM (active); in assay [6], 1.26 µM (active); in [7] it was 31.6 µM (active); in assay [8], 63.1 µM (active); in [9] it was 31.6 µM (active); in [12], 50.1 µM (active). Besides, the outcome in assay [10], in [11] and in [13] was inactive.
Turning to `C[C@H](N)[C@H](O)c1cccc(O)c1`, the Potency in assay [1] and in assay [2] was above 20.6 µM in each case. Further, the Potency result in [3] was “inactive”. Also, the molecule was called inactive in [4].
For the molecule `CN(C)CCCN1c2ccccc2CCc2ccccc21`, the Potency result in assay [3] is “inactive”.
Regarding `Nc1ccc(S(=O)(=O)NC(=O)c2ccccc2)cc1`, the Potency in assay [1] and in [2] was above 20.6 µM throughout. Besides, in assay [3], the Potency result is “inactive”. Further, the molecule was classed as inactive in assay [4].
Regarding `CC1=C(CC(=O)O)c2cc(F)ccc2/C1=C\c1ccc(S(C)=O)cc1` (stereo not drawn), the Potency is > 46 µM and > 20.6 µM in assay [1]; > 46 µM and > 20.6 µM in assay [2]. In assay [4], the result was inactive.
With `NCCNCCNCCN`, the Potency result in [3], in assay [18], in assay [5], in assay [6], in assay [7] and in assay [8] was “inactive” each time. Moreover, the Potency result in [9] and in assay [12] was “inactive” throughout. Moreover, the activity change, negative = cytotoxicity in assay [17] is -20%. Further, the molecule was called inactive in assay [19], in assay [10], in [11], in [13], in assay [14] and in assay [15]. In addition, the molecule was called inactive in assay [16].
As to `Cc1cc(N)c2ccccc2[n+]1CCCCCCCCCC[n+]1c(C)cc(N)c2ccccc21`, the Potency in assay [1] is > 46 µM and > 20.6 µM; in assay [2] it was > 46 µM and > 20.6 µM. Moreover, in [3], the Potency result was “inactive”. In addition, the molecule was classed as inactive in assay [4].
For `CCN(CC)CCOC(=O)C1(C2CCCCC2)CCCCC1`, in assay [3], the Potency result is “inactive”. For the same molecule, the result in assay [4] was inactive.
As for `CC(C)C(=O)c1c(C(C)C)nn2ccccc12`, the Potency result in assay [3] was “inactive”.
On to `[Cl][In]([Cl])[Cl]`, for which the activity change, negative = cytotoxicity in assay [17] is -0.39%. The Potency result in assay [18], in assay [5], in [6], in [7], in assay [8] and in assay [9] was “inactive” in each case. Also, the Potency result in [12] is “inactive”. Further, the result in assay [19], in [10], in assay [11], in [13], in [14] and in [15] was inactive. Moreover, the outcome in assay [16] was inactive.
On to `CCCn1cnc2c1c(=O)n(CCCCC(C)=O)c(=O)n2C`, for which the Potency in assay [1] and in assay [2] was above 46 µM each time. For the same molecule, the Potency entry in [3] is “inactive”. The outcome in assay [4] was inactive.
Take `c1ccc(CN(CC2=NCCN2)c2ccccc2)cc1`: the Potency result in assay [3] is “inactive”. The outcome in assay [4] was inactive.
